Screening data deposited in PubChem by National Center for Advancing Translational Sciences (NCATS).
Shown is part of a subset that was picked to be rich in hits.
Pf Dd2 inh – inhibitors of Plasmodium falciparum Dd2 growth; Potency, µM (top dose mostly 28.9 µM), inactives show at the top dose activity, negative = inhibition, hits mostly inhibitors; actives 4.3% (n = 120,000); P. falciparum Dd2 growth, SYBR Green, 72 h; AID 1347417; active = well fitted inhibition curve with a large enough effect;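 also: plate controls were DMSO vehicle for no effect and reference drug for full effect; nearly all actives have a fitted effect of over 65% in size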
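Readout: SYBR Green fluorescence, 485 nm excitation, 535 nm emission, after ~16 h lysis at 37C. Before that, Dd2-infected red cells (2.5% hematocrit) grew 72 h with compound, 29 uM top final concentration.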
Numbers without * were called inactive; i = inactive; [ ] = remark or other dose. Potency is read from the fitted curve at half-maximal effect.

SMILES	Pf Dd2 inh
Cc1nc(CN2CC3(CCN(C)C3)c3cc(C(=O)Nc4ccccc4)ccc32)cs1 (stereo not drawn)	-10%[44.1 µM]
O=C(CN1CCCC1=O)N1CCC2(CC1)NCCc1c2[nH]c2ccccc12	19%
COc1ccc(Cn2cc(C(=O)c3ccc(OC)cc3)c(=O)c3cc4c(cc32)OCCO4)cc1	8.9µM*
COc1ccc2c(Sc3ccccc3)c(C(=O)NCCCN3CCCCC3)[nH]c2c1	11µM*
Cc1ccc2cc(CN3CCC4(CC3)CC(O)CCO4)c(=O)[nH]c2c1 (stereo not drawn)	4%
COc1cccc(CNC(=O)Cn2cc3c(n2)-c2c(oc(C(=O)N4CCCC4)c2C)CC3)c1	-24%
O=C(NCc1ccc(F)cc1)c1ccc(CSc2nc3ccncc3n2Cc2ccc(F)cc2)cc1	11µM*
CC(=O)N1CCn2cc(C(=O)N3CCOCC3)nc2C1	47%[44.1 µM]
C=CCn1cc(CN2CCOc3c(O)cc(-c4cccc(Cl)c4)cc3C2)cn1	11µM*
CC(C)NC(=O)N1[C@H]2CC[C@@H]1c1cncnc1C2	-8%
O=C(CCC[C@@H]1[C@H]2CCCN3CCC[C@@H](CN1C(=O)c1ccccc1)[C@@H]23)NCCN1CCCCC1	-13%
COc1cccc(N2C(=O)NC(=NC3CCCCC3)C23CCCN([S+](=O)([O-])c2cccc(C(F)(F)F)c2)C3)c1 (stereo not drawn)	13µM*
O[C@@H]1C[C@@H](c2nc(Cc3ccccc3)no2)N(CCCc2ccccc2)C1	i
CNC(=O)c1ccc(Cn2ccn3nc4c(c3c2=O)CCCC4)cc1	i
CCOc1ccc(NC(=O)c2cc(S(=O)(=O)NC3CCCC3)ccc2F)cc1	-18%
COc1cc(C2CC(=O)c3c([nH]c(C(=O)OC4CCCC4)c3C)C2)cc(OC)c1OC (stereo not drawn)	5.6µM*
OC1CCOC2(CCN(Cc3ccncc3)CC2)C1 (stereo not drawn)	6%
O=C(c1cccc(OC(F)(F)F)c1)N1CCC2(CC1)CC(O)CCO2 (stereo not drawn)	21%
O=C(c1ccc2c(c1)OCO2)N1CCCC2(CC(c3ccccn3)=NO2)C1 (stereo not drawn)	i
O=C(Cn1ccn2nc(-c3ccc(F)cc3)c(CO)c2c1=O)Nc1ccc2c(c1)CCC2	-6%
OC1CC(c2cc(N3CCC(Cc4noc(C5CC5)n4)CC3)ncn2)C1 (stereo not drawn)	-18%
O=C(c1ccc2c(c1)N(Cc1ccc(Cl)cc1)C(=O)c1ccccc1S2(=O)=O)N1CCC(Cc2ccccc2)CC1	-6%
CSc1cccc(NC(=O)Cn2c(-c3cnccn3)nc(C)c(CCO)c2=O)c1	i
NCC(=O)N1Cc2ccccc2CC2(CCCN(CC3CCCC3)C2)C1 (stereo not drawn)	7.9µM*
CCCNC(=O)C1CCN(C(=O)N2CC(C)Oc3ccccc32)CC1 (stereo not drawn)	11%
SMILES	Pf Dd2 inh
COc1cc(Cl)ccc1C(=O)NC1CCc2nn(CC3CC3)c(=O)n2CC1 (stereo not drawn)	27%
CC1=C[C@@H](CNC2CCOCC2)[C@H](C(C)C)C[C@H]1Cc1nc2ccc(Cl)cc2[nH]1	7.1µM*
Cc1cccc(C(=O)N2CCC(N3C(=O)C4(CCCCC4)C3c3ccncc3)CC2)c1 (stereo not drawn)	6.3µM*
Cc1cn2nc(C(=O)Nc3ccc(Cl)cc3C)cc2c(N(C)Cc2ccccc2)n1	10µM*
COc1ccccc1CC(=O)N1CCCc2ncc(C(=O)NCc3cccc(Cl)c3)cc21	i
COc1ccc(S(=O)(=O)c2c(O)c(C)cc(NC(=O)c3ccccc3)c2C(C)C)cc1	i
CC(C)c1ccccc1OCC(=O)c1ccc2c(c1)N(CC(=O)N1CCCC1)C(=O)CO2	i
Cc1noc(C)c1[S+](=O)([O-])N1CCCC(c2nn(-c3ccccc3)c(=O)[nH]2)C1 (stereo not drawn)	-10%
COc1cccc(-c2n[nH]c3c2CC(=O)N(CC2CCOCC2)C3)c1	-9%[44.1 µM]
Cn1cc(S(=O)(=O)N2CCCCC2)cc1C(=O)Nc1ccc(OC(F)(F)F)cc1	11µM*
O=C(Cc1ccc(F)cc1)N1CCC[C@H]1c1nc(-c2ccc(F)cc2)no1	i
CCc1nc(-c2c3n(c(=O)n(CC(=O)Nc4ccc(F)cc4F)c2=O)CCCCC3)no1	-11%
CNCc1ccccc1C(F)(F)F	50%[44.1 µM]
Cc1ncc(CO)c(CN2CCCC23Cc2ccccc2CNC3=O)c1O (stereo not drawn)	0%
O=C(NCc1cccc(Br)c1)c1ccc(NC(=O)N2CCCCc3ccccc32)cc1	-3%
Cc1ccsc1C(=O)N1CCC(c2nc(CCOCC3CC3)no2)C1 (stereo not drawn)	18%
COCC(=O)N[C@H]1C[C@@H](CO)N(Cc2ccsc2)C1	-1%
Cn1cc(CNC(=O)C[C@@H]2C[C@H]3O[C@H](CNCc4ccccc4C(F)(F)F)[C@@H](O)[C@H]3O2)cn1	22%
COCCNC(=O)Cn1cccc1-c1nc(-c2ccc(OC)c(F)c2)no1	-3%
Cc1cccc(NC(=O)Cn2c(N3CCCCC3)nc(C)c(C)c2=O)c1	i
CC1(NC(=O)C2CC2)CN(Cc2nc(-c3cccc(N4CCOCC4)c3)cs2)C1	15%[44.1 µM]
CCOC(=O)N1CCc2c(sc(NCc3cccs3)c2C(=O)Nc2ccc(OC)cc2OC)C1	-6%
CC(C)Cn1nc2n(c1=O)CCN(S(=O)(=O)c1cccs1)CC2	-7%
COc1ccc(CN2C(=O)CO[C@H]3CN(C(C)C)C[C@H]32)cc1	i
Cc1noc(-c2cccc(F)c2)c1C(=O)NCCSCc1ccccc1	i
SMILES	Pf Dd2 inh
Cc1ccc(-n2ncc(C(=O)NCc3ccccn3)c2C2CCN(C(=O)OC(C)(C)C)CC2)c(C)c1	i
O=C(Cn1nc2c(cc1=O)CCCC2)N1CCC(c2noc3cc(F)ccc23)CC1	-22%
Cc1ccc(NC(=O)N2CCN(c3nnnn3-c3cccc(C(F)(F)F)c3)CC2)cc1F	7.9µM*
CC(=O)N1CC2(Cc3ccccc31)CN(C(=O)c1ccccc1F)C2	-29%[44.1 µM]
CC1CCN(CCCNC(=O)CN2C(=O)CSc3ccc(S(=O)(=O)N4CCOCC4)cc32)CC1	6%
O=c1[nH]c(N2CCOCC2)nc2c1CCN(Cc1cccc(Cl)c1)CC2	18%[5.79 µM]
Cc1ccc(C2Cn3nnc(-c4noc(-c5cccc(F)c5)n4)c3CO2)cc1 (stereo not drawn)	-6%
CC(C)(O)C#Cc1ccc(C(=O)N2CCOCC2CC(=O)NC2CC2)o1 (stereo not drawn)	-18%
O=C1NC2(CCN(Cc3ccc(F)cc3)CC2)COc2ccccc21	3.2µM*
CCn1cc(C(=O)N2CCN(c3ccccc3OC)CC2)c2cc(OC)c(OC)cc2c1=O	-9%
COc1cc(CN2CCC(C)(c3noc(C4CCOCC4)n3)CC2)cc(OC)c1	-22%
Cc1cnc(CC2CCN(C(=O)CCc3c[nH]c4ccccc34)C2)n1CC1CC1 (stereo not drawn)	i
CC(C)NC(=O)NCC12CCCC=C1NC(=O)CC2 (stereo not drawn)	-15%
CC(C)(C)CC(=O)NCC(c1ccc2c(c1)OCO2)N1CCN(c2ccccc2)CC1 (stereo not drawn)	7.1µM*
COC[C@@H]1CN(C(=O)c2ccc(C#N)cc2)C[C@H]1c1ccccn1	2%
O=c1c2nc(-c3ccsc3)ccc2ncn1-c1ccccc1	i
Cc1ccc(S(=O)(=O)N2CCCN(C)c3ccccc32)cc1F	-17%
Cc1nnc(N2CCC(C(=O)NC(C)C)CC2)c2nn(-c3ccc(Cl)cc3)c(C)c12	27%
Cc1ccccc1Oc1ncccc1CNCc1cccc(O)c1	13µM*
